# Methyltransferases: Primary Screen for Target Class Profiling of Small Molecule Inhibitors of Methyltransferases. purified enzyme, MTase-Glo SAH luminescence; stronger effect = lower value. AID 1745853, 2022. calls only at 40 µM. 3.9% of 25,000 active; call rule not given here
#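 Each enzyme was assayed with SAM and its substrate. SAH formation detected by MTase-Glo luminescence; single-point 40 uM screen[…].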
# Calls only; - = inactive; + = active, no number; ! = a repeat was not active. Only a selection was taken, and hits are over-represented in it overall.
SMILES,Methyltransferases
CCOC(=O)Cc1ccc(NC(=O)N2CCn3cccc3C2C)cc1 (stereo not drawn),-
O=C(CCCCCCC(=O)Nc1ccccc1)NO,-
Cc1cc2c(cc3n2CC(C)(C(=O)NC2CCCCCC2)N(c2ccc(Cl)cc2)C3=O)o1 (stereo not drawn),-
CC(C)Cn1c(=O)c2ccc(C(=O)NC3CCCCC3)cc2n2c(=O)n(CC(=O)c3ccccc3)nc12,-
CCC(C)NC(=O)c1ccc2c(=O)n(CCC(C)C)c3nn(CC(=O)Nc4ccccc4C)c(=O)n3c2c1 (stereo not drawn),-
CN(C)CC1CCn2c(c(C3=C(c4cn(C)c5ccccc45)C(=O)NC3=O)c3ccccc32)C1 (stereo not drawn),+!
C=CCn1c(=O)c2ccc(C(=O)NCC(C)C)cc2n2c(=O)n(CC(=O)Nc3ccccc3F)nc12,-
CC(C)(C[C@@](O)(Cc1cc2ccncc2[nH]1)C(F)(F)F)c1cc(F)ccc1O,+
COc1cccc(-c2cc(NCc3ccc4c(c3)OCO4)nc(N)n2)c1,+
CSc1ccc(CCN2C(=O)c3ccc(-c4ccco4)n3CC2(C)C(=O)NC2CCCCC2)cc1 (stereo not drawn),-
CC(C)Cn1nc(CNC(=O)c2ccccc2F)c2ccccc21,-
C=CCNC(=O)CCCc1nnc2n3nc(-c4ccccc4)nc3c3ccccc3n12,-
CCc1nc(-c2cccc(C)c2)c(-c2ccnc(NC(=O)c3ccccc3)c2)s1,-
CCN(CC)CCCNC(=O)CCc1nnc2n(Cc3ccc(Cl)cc3)c(=O)c3ccccc3n12,+
C=C1CC2OC(=O)C(=C)C2C(OC(=O)/C(C)=C\C)CC2(C)OC1=CC2=O (stereo not drawn),-
CCN(CC)CCCN1C(=O)c2cc3occc3n2CC1(C)C(=O)NC1CCCCCCC1 (stereo not drawn),-
CCc1ccc(-c2cc3n(n2)CC(C)(C(=O)NC2CCCCCC2)N(CC)C3=O)cc1 (stereo not drawn),-
CCN1CCN(CCNC(=O)Cn2ccc3cc(S(=O)(=O)N4CCCCC4)ccc32)CC1,-
O=C1Cc2c([nH]c3ccc(Br)cc23)-c2ncccc2N1,+
CCCc1cc2c(-c3ccccc3)cc(=O)oc2cc1OCc1cc(C(=O)OC)oc1C,-
CCCn1c(=O)c2ccccc2n2c(SCC(=O)Nc3ccc(F)cc3F)nnc12,-
N=C(N)c1ccccc1,-
O=C(NCCNC(=O)c1cccnc1)c1cccnc1,-
O=C(Cn1nc2n(Cc3ccccc3)c(=O)c3ccccc3n2c1=O)Nc1cc(F)ccc1F,-
CC[C@H](C)NC(=O)c1sc(=S)n2c1[nH]c(=O)c1cc(Cl)ccc12,+
SMILES,Methyltransferases
CC(C)N(C[C@H]1O[C@@H](n2cnc3c(N)ncnc32)[C@H](O)[C@@H]1O)C1CC(CCc2nc3ccc(C(C)(C)C)cc3[nH]2)C1 (stereo partly drawn),+
COc1ccccc1CN1C(=O)c2cc3occc3n2CC1(C)C(=O)NC1CCCCC1C (stereo not drawn),-
CC(C)CCn1c(=O)c2ccccc2n2c(CCC(=O)NC(C)c3ccccc3)nnc12 (stereo not drawn),-
CCc1cc(=O)n(CC(=O)Nc2ccccc2OC)c(N2CCOCC2)n1,-
O=C(CCc1ccccc1)N1CCCC(CN2CCCC2)CC1 (stereo not drawn),-
CCOC(=O)c1cc2n(n1)CC(C)(C(=O)NCc1ccccc1)N(CCc1ccc(SC)cc1)C2=O (stereo not drawn),-
Cc1ccc(Nc2ccn3c(=O)n(CC(=O)Nc4cc(F)ccc4C)nc3n2)cc1,-
Cc1cc(C)cc(N2C(=O)c3cc4occc4n3CC2(C)C(=O)NC2CCCC(C)C2C)c1 (stereo not drawn),-
CC(C)CCn1c(=O)c2ccccc2n2c(=O)n(CC(=O)Nc3cccc(Cl)c3)nc12,-
CCN(CC)CCCNC(=O)CCCc1nnc2n3nc(-c4ccccc4)nc3c3ccccc3n12,+
CCc1cccc(NC(=O)Cn2nc3n(C(C)C)c(=O)c4ccc(C(=O)NC5CCCC5)cc4n3c2=O)c1,-
CCCn1c(=O)c2ccc(C(=O)NC(C)CC)cc2n2c(=O)n(Cc3cc(C)ccc3C)nc12 (stereo not drawn),-
COc1ccc2cc3n(c2c1)CC(C)(C(=O)NCC1CCCO1)N(Cc1cccnc1)C3=O (stereo not drawn),-
CC(C)Cn1c(=O)c2ccccc2n2c(SCC(=O)N3CCN(c4ccc(F)cc4)CC3)nnc12,-
NC(=O)c1cccc2cn(-c3ccc(C4CCCNC4)cc3)nc12 (stereo not drawn),+
COC(=O)c1ccc(NC(=O)CN(C)S(=O)(=O)c2ccc3[nH]c4c(c3c2)CCCC4)cc1,-
Cc1ccc(NC(=O)N2CCn3cccc3C2C)cc1C (stereo not drawn),-
